For assay [1], the target named is DNA repair nuclease/redox regulator APEX1 (Homo sapiens) (UniProt P27695). The assay can be described thus: qHTS Validation Assay for Inhibitors of the Human Apurinic/apyrimidinic Endonuclease 1 (APE1) (AID 1705;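 note: TAMRA fluorescence gain over two minutes as APE1 cuts a quenched THF abasic duplex; % is set by controls: 0 for no effect and ±100 for the full control effect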). The essentials:
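Human APE1 was preincubated with compound for 15 min at room temperature, then 50 nM (final) THF-abasic double-stranded DNA substrate bearing 5'-TAMRA and 3'-BHQ-2 was added. Incision-driven fluorescence rise (ex 525/em 598 nm) was read kinetically.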
A general note: In qHTS, concentration-response curves come from the screen itself.

The nature of assay [2]: Counterscreen for APE1 Inhibitors: Fluorescent Dye Displacement Validation Assay (AID 1707).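 For activity change, negative = inhibition: plate controls were ThO with dsDNA and no compound for no effect and ThO without dsDNA for full effect.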 Note: potency is the fitted concentration of half-maximal effect. The essentials:
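ThO 250 nM + dsDNA 50 nM (THF abasic site, 5'-TAMRA), Tris-HCl pH7.5/50mM NaCl/2 mM MgCl2/0.01% Tween-20; compounds pin-transferred; ex 480/em 540 nm endpoint. Neutral = no compound; no-DNA ThO wells = negative control.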
In general terms: A counterscreen serves to expose hits that act by an unwanted route or on another target.

The nature of assay [3]: qHTS for differential inhibitors of proliferation of Plasmodium falciparum line 7G8 (AID 1815).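 For activity change, negative = inhibition: plate controls were vehicle wells for no effect and reference inhibitor wells for full effect.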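 Note: parasite growth measured after three days of incubation.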 Note: potency is the fitted concentration of half-maximal effect.
Assay [4] in a line: qHTS for differential inhibitors of proliferation of Plasmodium falciparum line GB4 (AID 1816).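 For activity change, negative = inhibition: 0% = vehicle DMSO and -100% = reference inhibitor.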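 Note: parasite growth measured after 72 h incubation.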 Note: potency is the fitted concentration of half-maximal effect. As to conditions: Potency: Plasmodium falciparum GB4 proliferation inhibition.
Assay [5] can be described thus: qHTS for differential inhibitors of proliferation of Plasmodium falciparum line 3D7 (AID 1876). Note: potency is the fitted concentration of half-maximal effect.
Assay [6] is described as follows: qHTS for differential inhibitors of proliferation of Plasmodium falciparum line D10 (AID 1877).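 For activity change, negative = inhibition: plate controls were vehicle wells for no effect and reference inhibitor wells for full effect.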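 Note: parasites grown with compound for 72 h before DNA staining.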 Note: potency is the fitted concentration of half-maximal effect.
Assay [7] in a line: qHTS for differential inhibitors of proliferation of Plasmodium falciparum line Dd2 (AID 1882).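 For activity change, negative = inhibition: compound exposure of 72 h on infected erythrocytes; plate controls were DMSO vehicle for no effect and 0.29 µM artemisinin for full effect.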 Note: nearly all actives have a fitted effect of over 65% in size. Note: potency is the fitted concentration of half-maximal effect. As to conditions: Potency: Plasmodium falciparum Dd2 proliferation inhibition. Put shortly: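 SYBR Green I DNA fluorescence read-out, ex 485/em 535 nm. Signals were normalized to 0.29 uM artemisinin and DMSO wells, then corrected using vehicle-only plates flanking each stack. Parasite growth ran 72 h in erythrocytes before lysis.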

Assay [8] can be described thus: qHTS for differential inhibitors of proliferation of Plasmodium falciparum line W2 (AID 1883).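 For activity change, negative = inhibition: 0% = vehicle wells and -100% = control inhibitor wells.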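 Note: parasites grown with compound for 72 h before lysis and staining.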 Note: potency is the fitted concentration of half-maximal effect. As to conditions: Potency: Plasmodium falciparum W2 proliferation inhibition.
Assay [9] can be described thus: qHTS for differential inhibitors of proliferation of Plasmodium falciparum line HB3 (AID 1886).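 For activity change, negative = inhibition: plate controls were vehicle for no effect and reference inhibitor for full effect.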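 Note: parasites grown with compound for 72 h before SYBR Green readout.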 Note: potency is the fitted concentration of half-maximal effect. As to conditions: Potency: Plasmodium falciparum HB3 proliferation inhibition.
A short description of assay [10]: qHTS Assay for Modulators of Human Peripheral Myelin Protein 22 (PMP22) Expression/Activity (AID 1967; active = well fitted curve in the direction sought with a large enough effect in the signal ratio; the % refers to the signal ratio;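 note: 0% = untreated cells and 100% end not stated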). The essentials: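 MSC80 mouse Schwann cells stably carrying Pmp22 promoter–green click beetle luciferase plus EF-alpha–red luciferase control were dosed for 24h at 37 °C. Dual-colour luminescence was filter-overlap corrected; %Activity came from green/red ratio versus untreated cells.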

Assay [11] addresses Ferritin light chain (Equus caballus) (UniProt P02791). In words: qHTS Validation Assay for Identification of Novel General Anesthetics (AID 2323). Note: % is set by controls: 0 for no effect and ±100 for the full control effect. The essentials: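 Competitive displacement of profluorescent 1-aminoanthracene (1-AMA, 50% saturated solution in PBS) from 10 uM horse-spleen apoferritin. Compounds incubated 10 min at room temperature; fluorescence read at 380 nm excitation/535 nm emission, normalized to free 1-AMA and complex, fitted with four-parameter Hill equation.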

Assay [12] concerns the target ATP-dependent DNA helicase Q1 (Homo sapiens) (UniProt P46063). In words: qHTS Validation Assay for Inhibitors of RecQ-Like Dna Helicase 1 (RECQ1) (AID 2353).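 Note: plate controls were DMSO vehicle for no effect and enzyme-free control for full effect.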 Put shortly: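 50 nM RECQ1T1 preincubated 15 min with compound in Tris pH 8.0 buffer with MgCl2, DTT, Tween-20 and 2.5 ug/ml poly(dI-dC); started with 200 nM TAMRA/BHQ-2 forked duplex and 2 mM ATP. Unwinding read as fluorescence (525/598 nm), two reads 2 h apart.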

A short description of assay [13]: High Content Imaging Cell-Based qHTS for Inhibitors of the mTORC1 Signaling Pathway in MEF (Tsc2-/-, p53-/-) Cells (AID 2666).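 Note: percent of cells scored positive for phospho-rpS6 Ser235/236 immunostaining by imaging.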 The essentials:
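Read-out: % positive cells per well, with thresholds from highest- and lowest-signal wells, based on phospho-rpS6 (Ser235/236) intensity normalized to Hoechst nuclear stain. Cells: Tsc2-/-, p53-/- MEFs carrying empty vector; compound 24 hrs, 37 degree Celsius.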

The nature of assay [14]: High Content Imaging Cell-Based qHTS for Inhibitors of the mTORC1 Signaling Pathway in MEF Cells (AID 2667).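 For activity change, negative = inhibition: Tsc2-/- p53-/- MEFs stably re-expressing wild-type Tsc2 exposed 24 h; plate controls were DMSO wells for no effect and rapamycin control wells for full effect.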 Note: potency is the fitted concentration of half-maximal effect. Put shortly: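 MEF (Tsc2-/-, p53-/-, WT Tsc2 re-expressed); cpd 24 h, 37 °C; PFA fix; Alexa-488 anti-p-rpS6 Ser235/236, PI, Hoechst; IN Cell imaging; Hoechst/Alexa-488 intensity ratio; % active cells, thresholds set from rapamycin and DMSO wells.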
The nature of assay [15]: Validation of Assay for Modulators of Lamin A Splicing (AID 1459; active = well fitted curve in the direction sought with a large enough effect in the signal ratio; the % refers to the signal ratio;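 note: cells exposed to compound for two days before reading; 0% is about no effect; ratio rise marks activators and ratio drop marks inhibitors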). The essentials: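 S3 HeLa cells stably expressing a lamin A-EGFP splicing minigene and DsRed2 were seeded at 600 cells/well in Opti-MEM with 2% FBS, pin-dosed, and incubated 48 hrs at 37 °C, 5% CO2. Laser-scanning cytometry (488 nm) gave GFP/RFP total intensity ratio.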
The target of assay [16] is Endonuclease 4 (Escherichia coli (strain K12)) (UniProt P0A6C1). The assay can be described thus: Counterscreen for APE1 Inhibitors: qHTS Validation Assay for Inhibitors of Endonuclease IV (AID 1708). Note: % is set by controls: 0 for no effect and ±100 for the full control effect. Put shortly:
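2 nM enzyme was preincubated with compounds for 15 min at room temperature in 50 mM Tris-HCl pH 7.5, 50 mM NaCl, 2 mM MgCl2, 1 mM DTT, 0.01% Tween-20. 50 nM THF-abasic TAMRA/BHQ-2 duplex substrate started the reaction.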

A short description of assay [17]: qHTS Assay for Lipid Storage Modulators (AID 1519; calls by dose curve; note: potency is the fitted concentration of half-maximal effect; for activity change, negative = inhibition: % is set by controls: 0 for no effect and ±100 for the full control effect). As to conditions: Drosophila S3 cells, BODIPY lipid droplet/cell ratio, laser cytometry, cells loaded with oleic acid. The essentials: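 Cells seeded at 5,000 per well were treated with compounds over a concentration series and loaded with oleic acid (400 uM, as added). Lipid droplet fluorescence (488 nm excitation, 500-530 nm channel) was read by laser-scanning cytometry and normalized to 20 uM Triacsin C.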

For assay [18], the target named is RecQ-like DNA helicase BLM (Homo sapiens) (UniProt P54132). In words: qHTS Validation Assay for Inhibitors of Bloom's syndrome helicase (BLM) (AID 2364).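 Note: plate controls were DMSO vehicle for no effect and enzyme-free control for full effect.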 Put shortly: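 BLM 50 nM in 25 mM Tris-HCl pH 8.0, 5 mM NaCl, 2 mM MgCl2, 1 mM DTT, 0.01% Tween-20, 2.5 ug/ml poly(dI-dC); 15 min cpd preinc, RT. Start: 200 nM forked DNA + 2 mM ATP (final). TAMRA read, 2 reads 2 h apart.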
Chain of RecQ-like DNA helicase BLM (Homo sapiens) (P54132 whole entry, looked up): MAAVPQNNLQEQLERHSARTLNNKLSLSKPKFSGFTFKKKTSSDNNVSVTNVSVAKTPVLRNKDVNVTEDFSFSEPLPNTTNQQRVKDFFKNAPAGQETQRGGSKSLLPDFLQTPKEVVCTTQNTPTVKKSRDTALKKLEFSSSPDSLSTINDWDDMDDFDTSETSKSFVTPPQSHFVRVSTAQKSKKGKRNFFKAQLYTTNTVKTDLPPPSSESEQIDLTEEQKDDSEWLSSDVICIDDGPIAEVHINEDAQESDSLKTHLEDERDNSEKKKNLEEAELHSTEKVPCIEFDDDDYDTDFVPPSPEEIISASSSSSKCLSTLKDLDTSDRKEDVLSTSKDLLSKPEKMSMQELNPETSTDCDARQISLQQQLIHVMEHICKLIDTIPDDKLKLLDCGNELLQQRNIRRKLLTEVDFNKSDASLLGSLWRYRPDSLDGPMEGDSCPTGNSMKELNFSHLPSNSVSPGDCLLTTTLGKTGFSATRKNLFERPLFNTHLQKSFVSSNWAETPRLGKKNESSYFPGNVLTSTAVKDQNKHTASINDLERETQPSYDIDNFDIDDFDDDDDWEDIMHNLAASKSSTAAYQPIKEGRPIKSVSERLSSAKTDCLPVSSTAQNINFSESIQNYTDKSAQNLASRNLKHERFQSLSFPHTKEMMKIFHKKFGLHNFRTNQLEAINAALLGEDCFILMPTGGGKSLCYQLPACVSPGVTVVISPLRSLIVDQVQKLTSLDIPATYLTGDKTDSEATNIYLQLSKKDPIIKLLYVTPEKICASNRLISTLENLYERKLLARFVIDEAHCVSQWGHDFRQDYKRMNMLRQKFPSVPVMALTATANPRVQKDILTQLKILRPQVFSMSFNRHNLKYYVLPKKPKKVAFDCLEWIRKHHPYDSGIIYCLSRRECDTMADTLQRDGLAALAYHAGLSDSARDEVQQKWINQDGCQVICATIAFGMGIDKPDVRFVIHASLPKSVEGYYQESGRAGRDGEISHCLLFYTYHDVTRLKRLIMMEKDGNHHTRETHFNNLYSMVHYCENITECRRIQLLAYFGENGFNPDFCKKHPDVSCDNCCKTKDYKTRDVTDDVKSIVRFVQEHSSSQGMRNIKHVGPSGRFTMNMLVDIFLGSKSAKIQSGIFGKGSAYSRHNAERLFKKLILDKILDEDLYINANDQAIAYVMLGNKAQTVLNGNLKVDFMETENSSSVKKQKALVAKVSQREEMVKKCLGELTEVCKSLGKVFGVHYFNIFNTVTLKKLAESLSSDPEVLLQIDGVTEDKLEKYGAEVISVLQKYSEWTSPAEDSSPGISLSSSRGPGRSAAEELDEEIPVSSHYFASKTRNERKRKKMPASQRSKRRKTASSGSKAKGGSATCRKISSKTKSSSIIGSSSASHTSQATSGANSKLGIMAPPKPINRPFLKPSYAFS

Setting [19] is: measured here: cell count channel max response.
Setting [20] is: measured here: lipid channel max response.

Results filed as inconclusive are left out. Active and inactive are the calls of the source. Unless noted, calls come from the whole dose curve; as a rule, active = well fitted curve in the direction sought with a large enough effect; inconclusive = small, poorly fitted or top-dose-only effect, or another doubt; inactive = no such curve, though single readings can be large; an effect the other way counts as inactive or inconclusive.

Chain of ATP-dependent DNA helicase Q1 (Homo sapiens) (P46063 whole entry, looked up): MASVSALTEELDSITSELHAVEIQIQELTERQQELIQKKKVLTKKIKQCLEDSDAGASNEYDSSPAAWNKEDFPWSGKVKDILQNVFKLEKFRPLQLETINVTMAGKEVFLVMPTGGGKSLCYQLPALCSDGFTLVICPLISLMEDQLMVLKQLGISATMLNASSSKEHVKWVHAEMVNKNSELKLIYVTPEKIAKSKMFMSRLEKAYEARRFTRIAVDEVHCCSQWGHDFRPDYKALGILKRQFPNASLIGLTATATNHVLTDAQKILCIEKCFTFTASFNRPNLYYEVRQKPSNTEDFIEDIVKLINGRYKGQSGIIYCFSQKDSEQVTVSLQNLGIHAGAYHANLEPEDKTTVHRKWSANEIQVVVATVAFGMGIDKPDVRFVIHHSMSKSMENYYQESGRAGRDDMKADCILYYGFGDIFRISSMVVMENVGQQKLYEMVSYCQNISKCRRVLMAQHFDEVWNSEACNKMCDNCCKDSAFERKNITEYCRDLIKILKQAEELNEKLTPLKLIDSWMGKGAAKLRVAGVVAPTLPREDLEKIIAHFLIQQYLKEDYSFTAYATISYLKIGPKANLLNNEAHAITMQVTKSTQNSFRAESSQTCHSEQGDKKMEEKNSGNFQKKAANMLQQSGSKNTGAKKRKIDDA
Chain of DNA repair nuclease/redox regulator APEX1 (Homo sapiens) (P27695 whole entry, looked up): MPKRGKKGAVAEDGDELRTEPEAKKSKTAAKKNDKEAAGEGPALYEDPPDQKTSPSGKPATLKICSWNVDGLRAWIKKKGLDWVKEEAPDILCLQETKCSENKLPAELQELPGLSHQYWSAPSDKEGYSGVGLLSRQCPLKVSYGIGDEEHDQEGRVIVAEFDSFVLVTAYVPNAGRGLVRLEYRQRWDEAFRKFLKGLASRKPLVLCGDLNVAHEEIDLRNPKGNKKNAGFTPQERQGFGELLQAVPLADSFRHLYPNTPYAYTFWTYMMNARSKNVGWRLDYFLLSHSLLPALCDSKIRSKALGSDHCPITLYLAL
Chain of Ferritin light chain (Equus caballus) (P02791 2-175 limits assumed): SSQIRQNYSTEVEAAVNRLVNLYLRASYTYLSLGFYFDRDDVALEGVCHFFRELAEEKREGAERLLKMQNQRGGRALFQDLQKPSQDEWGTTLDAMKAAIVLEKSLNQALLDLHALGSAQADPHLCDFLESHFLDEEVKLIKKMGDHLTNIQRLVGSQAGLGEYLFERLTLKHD

For `NC(N)=NOCCC(N)C(=O)O` (configuration not stated), the Potency result in assay [1], in assay [2], in assay [3], in assay [4], in assay [5] and in [6] was “inactive” throughout. For the same molecule, the Potency entry in assay [7], in [8], in [9], in assay [13] and in [14] was “inactive” throughout. The call in assay [10], in [11] and in [12] was inactive.

Consider `NC1CCc2cc(O)c(O)cc2C1` (configuration not stated), for which the molecule was classed as inactive in assay [15], in [10], in assay [11] and in assay [12]. The Potency result in assay [1], in assay [16], in assay [3], in assay [5], in assay [7] and in [13] was “inactive” throughout. Moreover, the Potency result in assay [14] was “inactive”. For the same molecule, the Potency in assay [8] was 14.1 µM (active).

For the molecule `COc1ccc2c(c[n+](C)c3c4cc5c(cc4ccc23)OCO5)c1OC`, the Potency result in assay [1], in [16], in assay [13] and in assay [14] was “inactive” in each case. For the same molecule, the Potency is 14.1 µM (active) in assay [2]; 14.1 µM (active) in assay [3]; 14.1 µM (active) in [4]; 11.2 µM (active) in assay [7]; 12.6 µM (active) in [8]. In addition, the molecule was classed as inactive in assay [11] and in assay [12].

For `CC(=O)OCC1=C(C(=O)O)N2C(=O)[C@@H](N)[C@@H]2SC1`, the activity change, negative = inhibition in assay [17] (at 25.7 µM (top of the series)) is 1.55% (inactive). Besides, the max response amounted to 7.67% in [17] (setting [19]) and 10.5% in assay [17] (setting [20]).

With `CC[C@@]1(O)C(=O)OCc2c1cc1n(c2=O)Cc2cc3ccccc3nc2-1`, the activity change, negative = inhibition in assay [17] (at 57.5 µM (top of the series)) is -4.36% (inactive). Also, the max response in assay [17] (setting [19]) was 13.2%; in [17] (setting [20]) it was 8.88%. The Potency entry in [1], in assay [2], in assay [16] and in assay [13] was “inactive” in each case. Also, the Potency in [3] is 1.41 µM (active); in [4], 0.794 µM (active); in [5], 0.794 µM (active); in [6], 1.12 µM (active); in assay [7] it was 1 µM (active); in assay [8] it was 0.794 µM (active). Also, the Potency is 0.794 µM (active) in assay [9] and 0.104 µM (active) in [14]. Further, the call in [12] was inactive.

Take `CCCCCCCCCCCCCCCC[N+](C)(C)C`: the Potency in assay [17] was 11.2 µM (active). The max response in assay [17] (setting [19]) was -15.3%; in assay [17] (setting [20]), -89.4%.

With `Clc1cnc(Oc2ccc(Oc3ncc(Cl)cc3Cl)cc2)c(Cl)c1`, the molecule was called inactive in [15], in [10], in assay [11] and in [12]. For the same molecule, the Potency entry in assay [2], in assay [16], in [4], in [5], in assay [6] and in assay [7] was “inactive” in each case. The Potency entry in assay [9], in assay [18], in assay [13] and in assay [14] was “inactive” each time.

As for `CC(Cc1ccc(O)cc1)NCC(O)c1cc(O)cc(O)c1` (configuration not stated), the Potency result in assay [1], in assay [2], in [16], in assay [7], in [13] and in assay [14] was “inactive” in each case. Also, the result in [11] was inactive.

Turning to `CC(=O)NCCc1c[nH]c2ccccc12`, the call in assay [15], in assay [10], in [11] and in [12] was inactive. The Potency entry in assay [1], in assay [2], in assay [16], in assay [4], in assay [5] and in assay [6] was “inactive” in each case. Also, the Potency entry in assay [7], in [9], in assay [13] and in assay [14] was “inactive” each time.

In the case of `O=C(O)CCCOc1ccc(Cl)cc1Cl`, the activity change, negative = inhibition in assay [17] (at 57.5 µM (top of the series)) is 4.8% (inactive). Further, the results for the max response in assay [17] (setting [19]) and in assay [17] (setting [20]) were 15.4% and 22.4%, respectively.

As for `CNCCc1ccc(O)c(O)c1`, the Potency entry in assay [1], in assay [2], in assay [16], in [13] and in assay [14] was “inactive” throughout. Further, the Potency in [4] is 8.91 µM (active); in assay [5] it was 12.6 µM (active); in assay [8] it was 10 µM (active). The molecule was classed as inactive in [11] and in assay [12].

Values taken from PubChem BioAssay (NCATS).
